Records with an inconclusive call do not appear. Activity calls are given as the source filed them. The call rests on the fitted dose curve; in most records, active means well fitted inhibition curve with a large enough effect; inconclusive means small, poorly fitted or top-dose-only effect; inactive means flat fitted curve, though single readings scatter.
What was measured:
CRL-7250 = normal cell line; experiment: Cytotoxic Profiling of Annotated Libraries Using Quantitative High-Throughput Screening (AID 1296008); settings: Five cell lines viability, CellTiter-Glo ATP luminescence, 48-72 h; max response: stronger effect = lower value; on max response: on the % scale 0 is the no-effect control and ±100 the full control effect
How it was run: (§1)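 Cytotoxicity was measured as CellTiter-Glo ATP luminescence, read after 10 min at room temperature. Compound treatment of the cells lasted 48 or 72 hr at 37 degrees Celsius in a qHTS format.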

HEK293 = experiment: as above; settings: Five cell lines viability, CellTiter-Glo ATP luminescence, 48-72 h; max response: stronger effect = lower value
How it was run: as §1

HaCat [1] = experiment: as above; settings: Five cell lines viability, CellTiter-Glo ATP luminescence, 48-72 h; max response: stronger effect = lower value
How it was run: as §1

KB-3-1 = experiment: as above; settings: Five cell lines viability, CellTiter-Glo ATP luminescence, 48-72 h; max response: stronger effect = lower value
How it was run: as §1

NIH3T3 = experiment: as above; settings: Five cell lines viability, CellTiter-Glo ATP luminescence, 48-72 h; max response: stronger effect = lower value
How it was run: as §1

HACAT [2] = experiment: qHTS assay to identify novel small-molecules to repurpose for Merkel cell carcinoma treatment (AID 1296009); settings: MCC and control cell lines, CellTiter-Glo viability, 72 h; at 44.8 µM (top of the series) unless noted
How it was run: (§2)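 Cell viability, measured as CellTiter-Glo luminescence, was normalized between DMSO and no-cell wells. The cells had been exposed to 8- or 11-point compound dilutions for 72 hr at 37 degree celsius.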

HEK293T = experiment: as above; settings: MCC and control cell lines, CellTiter-Glo viability, 72 h; series mostly up to 44.8 µM
How it was run: as §2
Further: nearly all actives have a fitted effect of over 60% in size.

C/C(=C\CCC(C)(O)c1ccc(C)cc1)C(=O)O (stereo not drawn)
inactive: max response (CRL-7250) -2.36% | outcome (HEK293) | outcome (HaCat [1]) | outcome (KB-3-1) | max response (NIH3T3) 0.595% | outcome (HACAT [2]) | Potency (HEK293T)

CNC(=O)O[C@H]1COc2ccc(N3CCN(C4COC4)CC3)cc2[C@@H]1NC(=O)c1ccc(F)cc1
inactive: max response (CRL-7250) -2.36% | outcome (HEK293) | outcome (HaCat [1]) | outcome (KB-3-1) | outcome (NIH3T3) | outcome (HACAT [2]) | Potency (HEK293T)

CC(=O)OC(CSC1CCC(=O)OC(C)CCC(=O)C1)C(=O)O (stereo not drawn)
inactive: max response (CRL-7250) -6.05% | outcome (HEK293) | outcome (HaCat [1]) | outcome (KB-3-1) | outcome (NIH3T3) | outcome (HACAT [2]) | Potency (HEK293T)

O=C1N(CC2CCCCN2)CCN1c1ccccc1 (stereo not drawn)
inactive: max response (CRL-7250) -3.2% | outcome (HEK293) | outcome (HaCat [1]) inactive; activator | outcome (KB-3-1) | outcome (NIH3T3) | outcome (HACAT [2]) inactive; activator | Potency (HEK293T)

CC/C=C\C[C@H]1C(=O)C=C[C@@H]1CCCCCCCC(=O)O
inactive: max response (CRL-7250) 4.76% | outcome (HEK293) | outcome (HaCat [1]) | max response (KB-3-1) -3.68% | outcome (NIH3T3) | outcome (HACAT [2]) | Potency (HEK293T)

C=C1CC/C=C(/CO)C(=O)C[C@@H]2[C@@H]1CC2(C)C
inactive: outcome (CRL-7250) | outcome (HEK293) | outcome (HaCat [1]) | max response (KB-3-1) 2.82% | max response (NIH3T3) 0.52% | outcome (HACAT [2]) | Potency (HEK293T)

C[C@]12CC[C@@H]3c4ccc(O[C@@H]5O[C@H](C(=O)O)[C@@H](O)[C@H](O)[C@H]5O)cc4CC[C@H]3[C@@H]1CCC2=O
inactive: max response (CRL-7250) -0.486% | outcome (HEK293) | outcome (HaCat [1]) | outcome (KB-3-1) | outcome (NIH3T3) | outcome (HACAT [2]) | Potency (HEK293T)

C=C1C(=O)OC2CC(C)=C(C(C)CCCO[C@@H]3O[C@H](CO)[C@@H](O)[C@H](O)[C@H]3O)C(O)C12 (stereo partly drawn)
inactive: max response (CRL-7250) -0.682% | outcome (HEK293) | outcome (HaCat [1]) | outcome (KB-3-1) | outcome (NIH3T3) | outcome (HACAT [2]) inactive [at 17.4 µM] | Potency (HEK293T)

C[C@@H]1O[C@@H](O[C@@H]2[C@@H](O)[C@H](O[C@@H]3[C@@H](O)[C@@H](O)[C@H](O[C@H]4[C@H](OC(=O)[C@]56CCC(C)(C)C[C@H]5C5=CCC7[C@@]8(C)C[C@H](O)[C@H](O[C@@H]9O[C@H](C(=O)O)[C@@H](O)[C@H](O)[C@H]9O)[C@@](C)(CO)C8[C@H](O)C[C@@]7(C)[C@]5(C)CC6)OC[C@H](O)[C@@H]4O)O[C@H]3C)OC[C@H]2O)[C@H](O)[C@H](O)[C@H]1O (stereo partly drawn)
inactive: max response (CRL-7250) -17.9% | outcome (HEK293) | outcome (HaCat [1]) | max response (KB-3-1) 2.1% | outcome (NIH3T3) | outcome (HACAT [2]) inactive [at 9.27 µM] | outcome (HEK293T) inactive [at 9.27 µM]

COc1cc(C(C)=O)ccc1O[C@@H]1O[C@H](CO[C@@H]2O[C@@H](C)[C@H](O)[C@@H](O)[C@H]2O)[C@@H](O)[C@H](O)[C@H]1O
inactive: max response (CRL-7250) -2.17% | outcome (HEK293) | outcome (HaCat [1]) | outcome (KB-3-1) | outcome (NIH3T3) | outcome (HACAT [2]) inactive [at 17.4 µM] | Potency (HEK293T)

CC1(C)CCCC2(C)C3=C(C(=O)OC3O)C(O)CC12 (stereo not drawn)
inactive: max response (CRL-7250) -10.8% | outcome (HEK293) | outcome (HaCat [1]) | max response (KB-3-1) 2.72% | outcome (NIH3T3) | outcome (HACAT [2]) | Potency (HEK293T)

CC1CC(O)C2(C)C(C(=O)O)=CCCC2C1(C)CCc1ccoc1 (stereo not drawn)
inactive: max response (CRL-7250) 0.739% | outcome (HEK293) | outcome (HaCat [1]) | outcome (KB-3-1) | max response (NIH3T3) -2.92% | outcome (HACAT [2]) | Potency (HEK293T)

C[C@@H]1CC[C@]2(C(=O)O[C@@H]3O[C@H](CO)[C@@H](O)[C@H](O)[C@H]3O)CC[C@]3(C)C(=CCC4[C@@]5(C)C[C@@H](O)[C@H](O)C(C)(C)C5CC[C@]43C)C2[C@]1(C)O (stereo partly drawn)
inactive: outcome (CRL-7250) | outcome (HEK293) | outcome (HaCat [1]) | max response (KB-3-1) 0.448% | outcome (NIH3T3) | outcome (HACAT [2]) inactive [at 17.4 µM] | Potency (HEK293T)

COc1cc(O[C@@H]2O[C@H](CO)[C@@H](O)[C@H](O)[C@H]2O)c(CCC(=O)OC[C@H]2O[C@@H](Oc3cc(OC)c(C4OC(=O)C(C)(O)C4O)cc3CCC(=O)O)[C@H](O)[C@@H](O)[C@@H]2O)cc1C1OC(=O)C(C)(O)C1O (stereo partly drawn)
inactive: max response (CRL-7250) 1.01% | outcome (HEK293) | outcome (HaCat [1]) | max response (KB-3-1) 9.44% | max response (NIH3T3) -2.47% | outcome (HACAT [2]) inactive [at 9.27 µM] | outcome (HEK293T) inactive [at 9.27 µM]

CC(=O)OC[C@]12[C@H](OC(C)=O)C(=O)[C@@H]3[C@@H](OC(C)=O)[C@@]14O[C@@]3(C)COC(=O)c1cccnc1[C@@H](C)[C@H](C)C(=O)O[C@@H]([C@H](OC(C)=O)[C@@H]2OC(C)=O)[C@]4(C)O
inactive: max response (CRL-7250) 2.64% | outcome (HEK293) | outcome (HaCat [1]) | outcome (KB-3-1) | max response (NIH3T3) -8.22% | outcome (HACAT [2]) inactive [at 17.4 µM] | Potency (HEK293T)

CCc1c(CC(N)=O)c2cc(OCCCP(=O)(O)O)ccc2n1Cc1ccccc1
inactive: max response (CRL-7250) -8.49% | outcome (HEK293) | outcome (HaCat [1]) | outcome (KB-3-1) | max response (NIH3T3) -4.64% | outcome (HACAT [2]) | Potency (HEK293T)

C[C@@H]1O[C@@H](O[C@@H]2[C@@H](O)[C@H](O[C@@H]3[C@@H](O)[C@@H](O)[C@H](O[C@H]4[C@H](OC(=O)[C@]56CCC(C)(C)C[C@H]5C5=CCC7[C@@]8(C)C[C@H](O)[C@H](O[C@@H]9O[C@@H](C)[C@H](O)[C@@H](O)[C@H]9O)[C@@](C)(CO)C8CC[C@@]7(C)[C@]5(C)C[C@H]6O)O[C@H](C)[C@H](O)[C@@H]4O)O[C@H]3C)OC[C@H]2O)[C@H](O)[C@H](O)[C@H]1O (stereo partly drawn)
inactive: max response (CRL-7250) 4.2% | outcome (HEK293) | outcome (HaCat [1]) | outcome (KB-3-1) | outcome (NIH3T3) | outcome (HACAT [2]) inactive [at 9.27 µM] | outcome (HEK293T) inactive [at 9.27 µM]

CN1CC[C@@H](NC(=O)Nc2ccc(C#N)cc2)C[C@@H]1c1nc2ccccc2[nH]1
inactive: max response (CRL-7250) -0.913% | outcome (HEK293) | outcome (HaCat [1]) | max response (KB-3-1) -8.77% | max response (NIH3T3) 4.24% | outcome (HACAT [2]) | Potency (HEK293T)

CC(=O)O[C@@H]1[C@H]2[C@@H](OC(=O)c3ccccc3)[C@@H](C)C[C@]2(O)[C@H](OC(C)=O)[C@@]2(C)[C@@H]3CC(C)(C)C(=O)[C@]3(OC(C)=O)C[C@@]12C
inactive: outcome (CRL-7250) | outcome (HEK293) | outcome (HaCat [1]) | outcome (KB-3-1) | max response (NIH3T3) 4.53% | outcome (HACAT [2]) inactive [at 17.4 µM] | Potency (HEK293T)

C[C@]1(O)CC[C@@H]2C(C(=O)O)=CO[C@@H](O[C@@H]3O[C@H](COC(=O)c4ccc(O)cc4)[C@@H](O)[C@H](O)[C@H]3O)[C@@H]21
inactive: max response (CRL-7250) 2.99% | outcome (HEK293) | outcome (HaCat [1]) | max response (KB-3-1) 9.39% | max response (NIH3T3) 2.95% | outcome (HACAT [2]) inactive [at 17.4 µM] | Potency (HEK293T)

OC[C@H]1O[C@@H](Oc2ccc3c(c2)OC[C@H]2c4cc5c(cc4O[C@@H]32)OCO5)[C@H](O)[C@@H](O)[C@@H]1O
inactive: max response (CRL-7250) -1.83% | outcome (HEK293) | outcome (HaCat [1]) | outcome (KB-3-1) | max response (NIH3T3) 0.631% | outcome (HACAT [2]) inactive [at 17.4 µM] | Potency (HEK293T)

C1CCN2CC3C[C@@H](CN4CCCC[C@@H]34)[C@H]2C1
inactive: max response (CRL-7250) 3.38% | outcome (HEK293) | outcome (HaCat [1]) | max response (KB-3-1) 5.45% | max response (NIH3T3) -1.12% | outcome (HACAT [2]) | Potency (HEK293T)

C[C@H]1CN(C[C@H](Cc2ccccc2)C(=O)NCC(=O)O)CC[C@@]1(C)c1cccc(O)c1
inactive: max response (CRL-7250) -8.36% | outcome (HEK293) | outcome (HaCat [1]) | outcome (KB-3-1) | outcome (NIH3T3) | outcome (HACAT [2]) | Potency (HEK293T)

C=CC(C)(C)C12CC3C(=O)NC(Cc4cnc[nH]4)C(=O)N3C1Nc1ccccc12 (stereo not drawn)
inactive: max response (CRL-7250) -2.57% | outcome (HEK293) | outcome (HaCat [1]) | outcome (KB-3-1) | outcome (NIH3T3) | outcome (HACAT [2]) | Potency (HEK293T)

— PubChem BioAssay (NCATS)
